# Results as given in PubChem BioAssay (NCATS).
# Records with an inconclusive call do not appear. A call without a number means that no potency is given here. Activity calls are given as the source filed them. The call rests on the fitted dose curve; in most records, active means well fitted inhibition curve with a large enough effect; inconclusive means small, poorly fitted or top-dose-only effect; inactive means no such curve, though single readings can be large or run the other way.
# Experiment: qHTS assay for measurement of the activity of small molecule inhibitors on Zika virus induced Caspase-3 activity in human iPSC derived neural progenitor cells (hNPCs) (AID 1224857); further: nearly all actives have a fitted effect of over 65% in size
# Settings: hNPCs ZIKV-induced caspase-3/7, Caspase-Glo luminescence, 6 h; series mostly up to 45.7 µM
# Description: National Center for Advancing Translational Sciences [NCATS]
# Johns Hopkins University School of Medicine
# Increase in the Caspase-3 activity indicates an activation of apoptosis cell death pathway caused by Zika virus infection in certain types of neuronal cells including human neural progenitor cells (hNPCs), astrocytes, and astrocytoma cell line (SNB-19). This cell-based caspase-3 activity assay measures the increased caspase-3 activity in the human iPSC derived neural progenitor cells (hNPCs) after a 6-hour Zika virus infection with a luminescence readout. A decrease in the luminescence signal in this assay by small molecule treatment indicates an inhibitory effect of that small molecule on the Zika virus induced caspase-3 activity that may correlate with its effect on reduction of Zika virus caused cell death.
# The medium for hNPCs consists of DMEM/F12, N2 supplement (ThermoFisher, Cat.# 17502048), NEAA (ThermoFisher, Cat. # 11140050), 2 ug/ml heparin, 2 uM cyclopamine, and B27 (ThermoFisher, Cat. # 17504044). A Caspase-Glo 3/7 assay kit (catalog number G8092; Promega, Madison, WI) was used to detect caspase-3 activity induced by Zika virus infection in human cells. The reagent mixture was reconstituted as described in the protocol from the manufacturer. Polystyrene tissue culture treated and PDL coated white plates were obtained from Greiner Bio-One (Monroe, NC). Cells were seeded in 384- or 1536-well assay plates and cultured at 37 C with 5% CO2 for 16 to 20 hours. The typical cell seeding density in the 1536-well plate assay is 350 cells/well in 3 ul medium for hNPCs in tissue culture treated plates. Compounds were added to cells and incubated for one hour before addition of ZIKV solution to cells (2 FFU/cell). After incubation at 37 C with 5% CO2 for 6 hours, the reagent mixture of Caspase-Glo 3/7 assay kit was added to each well, followed by incubation at room temperature for 30 minutes. The luminescence intensity of the assay plates was measured using a ViewLux plate reader (PerkinElmer). Data were normalized by using the cell-containing wells without ZIKV as a negative control (0% induction of caspase 3/7 activity) and wells containing ZIKV infected cells (Caspase-3 activity induced) as a positive control (100% induction of caspase 3 activity). The percentage inhibitions of the increased Caspase-3 activity by small molecule inhibitors were then calculated.
SMILES,Potency,"activity change, negative = inhibition"
COC(=O)[C@H](CCCN=C(N)N)NS(=O)(=O)c1ccc(C)cc1,inactive,
C[C@]12CCC(=O)C=C1[C@@H]1CC1[C@H]1[C@H]3[C@@H]4C[C@H]4[C@@]4(CCC(=O)O4)[C@@]3(C)CC[C@H]12 (stereo not given in full),inactive,
O=C(Nc1ccc(Oc2ccnc3[nH]ccc23)c(F)c1)c1cccn(-c2ccc(F)cc2)c1=O,inactive,
O=C(O)C=Cc1ccc(Cn2ccnc2)cc1,inactive,
CC(C)N(CC[C@H](c1ccccc1)c1cc(CO)ccc1O)C(C)C,inactive,
O=C(NCc1ccccc1)[C@H](Cc1ccccc1)NC(=O)[C@@H]1O[C@@H]1C(=O)NCCc1ccc(O)cc1,inactive,
CCNC(=O)c1cc2c(-c3cc(OCCN4CCCC4)c(Cl)cc3Cl)nc(N)nc2s1,inactive,
C[C@H](O)[C@@H]1C(=O)N2C(C(=O)O)=C(S[C@@H]3CN[C@H](CNS(N)(=O)=O)C3)[C@@H](C)[C@@H]12,inactive,
C#Cc1cccc(Nc2ncnc3cc(OCCOC)c(OCCO)cc23)c1,inactive,
COc1ccc([C@@H]2CNC(=O)C2)cc1OC1CCCC1,inactive,
CCC(C=C[C@@H]1OC(=O)C=C[C@H]1C)=C[C@H](C)CC=CC(C)=C[C@@H](C)C(=O)[C@@H](C)[C@H](O)[C@@H](C)CC(C)=CC(=O)O,,14.9% [at 1.73 µM] (inactive)
CCCNS(=O)(=O)Nc1ncnc(OCCOc2ncc(Br)cn2)c1-c1ccc(Br)cc1,inactive,
CN(CC(=O)N(Cc1ccc(C2CCCCC2)cc1)c1ccc(C(=O)O)c(O)c1)S(=O)(=O)c1c(F)c(F)c(F)c(F)c1F,inactive,
COC[C@H](NC(=O)c1cnc(C)s1)C(=O)N[C@@H](COC)C(=O)N[C@@H](Cc1ccccc1)C(=O)[C@@]1(C)CO1,inactive,
N#Cc1ccc(COC[C@H]2O[C@@H](n3c(NCc4ccc(Cl)c(Cl)c4)nc4c(N)ncnc43)[C@@H](O)[C@@H]2O)cc1,inactive,
OC[C@H]1OC(O)C[C@@H](O)[C@H]1O (stereo not given in full),inactive,
CCCCCCCCCCCC(CC1OC(=O)C1CCCCCC)OC(=O)C(CC(C)C)NC=O (stereo not given),inactive,
C=CC1=C(C(=O)O)N2C(=O)[C@@H](NC(=O)C(=NO)c3csc(N)n3)[C@H]2SC1,inactive,
C=C1CCC2[C@](C)(CO)C(O)CC[C@]2(C)C1CC=C1C(=O)OCC1O (stereo not given in full),inactive,
C[C@@]12C(=O)OC(=O)[C@@]1(C)C1CCC2O1,inactive,

SMILES,Potency,"activity change, negative = inhibition"
CC(=O)O[C@@]12CO[C@H]1C[C@H](O)[C@@]1(C)C(=O)[C@H](O)C3=C(C)[C@@H](OC(=O)C(O)[C@@H](NC(=O)OC(C)(C)C)c4ccccc4)C[C@@](O)([C@@H](OC(=O)c4ccccc4)[C@@H]21)C3(C)C (stereo not given in full),inactive,
O=C1c2cccc(O)c2C(=O)c2c(O)cc(CO)cc21,inactive,
CCc1nc(-c2cccc(C)c2)c(-c2ccnc(NC(=O)c3ccccc3)c2)s1,inactive,
CCCCC(=O)O[C@]1(C(=O)CO)[C@@H](C)C[C@H]2[C@@H]3CCC4=CC(=O)C=C[C@]4(C)[C@@]3(F)[C@@H](O)C[C@@]21C,inactive,
CC(C)n1cnc2c(NCCc3ccc(O)cc3)nc(-c3csc4ccccc34)nc21,inactive,
NS(=O)(=O)OC[C@@H]1C[C@@H](n2ccc3c(N[C@H]4CCc5ccccc54)ncnc32)C[C@H]1O,inactive,
C[C@H]1C[C@H]2[C@@H]3CCC4=CC(=O)C=C[C@]4(C)[C@@H]3C(=O)C[C@]2(C)[C@@]1(O)C(=O)CO,inactive,
C[C@H](CCC(=O)O)[C@H]1CC[C@H]2[C@@H]3[C@H](O)C[C@@H]4C[C@H](O)CC[C@]4(C)[C@@H]3CC[C@]12C,inactive,
C=C(C)[C@@H]1CC[C@]2(C)CC[C@]3(C)[C@H](CC[C@@H]4[C@@]5(C)CC[C@H](O)C(C)(C)[C@H]5CC[C@]43C)[C@@H]12,inactive,
Nc1ccn(C2CO[C@H](CO)O2)c(=O)n1 (stereo not given in full),inactive,
Cc1noc(-c2ccc(CSCCC(=O)O)cc2)c1NC(=O)OC(C)c1ccccc1Cl (stereo not given),inactive,
COc1cc(C[C@@H](CO)[C@H](CO)Cc2ccc(O)c(OC)c2)ccc1O,inactive,
COc1ccc(S(=O)(=O)Nc2cc(-c3c(O)ccc4ccccc34)c(O)c3ccccc23)cc1,inactive,
C[C@]12C=CC(=O)N[C@@H]1CC[C@H]1[C@H]3CC[C@@H](C(=O)Nc4cc(C(F)(F)F)ccc4C(F)(F)F)[C@@]3(C)CC[C@@H]12,inactive,
O=C(Nc1nnc(-c2ccco2)o1)c1cc(-c2ccccc2)nc2ccccc12,inactive,
CN(C)CC(=O)N1CCC(c2ccc(NC(=O)c3ncc(C#N)[nH]3)c(C3=CCCCC3)c2)CC1,inactive,
C[C@@H](Cc1cc2c(c(C(N)=O)c1)N(CCCO)CC2)NCCOc1ccccc1OCC(F)(F)F,inactive,
COc1ccc2c(c1OC)C(=O)OC2[C@H]1c2c(cc3c(c2OC)OCO3)CCN1C (stereo not given in full),inactive,
CCc1ccc(C(=O)Nc2cc(CN3CCN(C)CC3)cc(C(F)(F)F)c2)cc1C#Cc1cnc2ccnn2c1,inactive,
CC(=O)O[C@H]1C[C@@H]2CC[C@H]3[C@H]4C[C@H]([N+]5(C)CCCCC5)[C@@H](OC(C)=O)[C@@]4(C)CC[C@@H]3[C@@]2(C)C[C@H]1N1CCCCC1,inactive,
